Bioassay records from PubChem.
A selection: hits, their analogues and other compounds. The true share with any hit is near 2.8%.
PAFAH2 FP inh = inhibitors of human PAFAH2; Q99487; recombinant PAFAH2, FP-rhodamine activity probe, fluorescence polarization; inhibition, % at 3.39 µM; hit rate 0.99% among 340,000;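 active = inhibition above the mean over all tested compounds plus 3 SD, cut at about 30% in these data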;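 also: inhibitors block probe labeling of enzyme so polarization drops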
PME-1 primary = PME-1 (human) inhibition | Q9Y570 | recombinant PME-1, FP-Rh probe fluorescence polarization | inhibition, % at 5.9 µM | hit rate 0.53% among 320,000;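 active = inhibition above the campaign mean of all compounds plus 3 SD, cut at about 26% in these data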;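 also: competitive labeling of PME-1 active site by serine hydrolase directed probe; inhibitors block probe labeling so polarization falls and inhibition rises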
Target sequence (Q9Y570 whole entry, looked up): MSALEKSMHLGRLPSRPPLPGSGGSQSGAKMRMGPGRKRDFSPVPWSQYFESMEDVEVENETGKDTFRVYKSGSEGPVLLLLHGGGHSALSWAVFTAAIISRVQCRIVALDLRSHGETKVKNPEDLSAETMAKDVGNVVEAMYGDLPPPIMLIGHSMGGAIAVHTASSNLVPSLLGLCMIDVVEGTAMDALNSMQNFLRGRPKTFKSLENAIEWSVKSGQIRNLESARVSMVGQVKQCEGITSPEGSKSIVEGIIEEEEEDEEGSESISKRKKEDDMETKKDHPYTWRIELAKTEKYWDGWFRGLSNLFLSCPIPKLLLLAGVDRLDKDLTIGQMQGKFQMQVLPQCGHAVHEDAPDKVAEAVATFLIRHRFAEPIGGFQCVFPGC
PAFAH1B3 inh = blocks human PAF acetylhydrolase 1B catalytic subunit 3; recombinant PAFAH1B3, FP-rhodamine probe, fluorescence polarization; inhibition, % at 3.39 µM; hit rate 0.28% among 340,000; AID 492972;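 active = inhibition above the screen-wide average of all tested compounds plus 3 SD, cut at about 25% in these data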
pPAFAH FP inh = pPAFAH (human) enzyme inhibition; Q13093; recombinant pPAFAH, FP-rhodamine probe fluorescence polarization; inhibition, % at 3.39 µM; hit rate 1.5% among 330,000;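 active = inhibition above the mean inhibition across the screen plus 3 SD, cut at about 25% in these data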;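 also: inhibitors block binding of the rhodamine activity-based probe so polarization drops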
PAFAH1B2 FP inh = blocks human PAF acetylhydrolase 1b catalytic subunit 2. P68402. recombinant PAFAH1B2, FP-rhodamine activity probe, fluorescence polarization. inhibition, % at 3.39 µM. hit rate 1.2% among 340,000;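 active = inhibition above the mean of all tested compounds plus 3 SD, cut at about 24% in these data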
Target sequence (P68402 whole entry, looked up): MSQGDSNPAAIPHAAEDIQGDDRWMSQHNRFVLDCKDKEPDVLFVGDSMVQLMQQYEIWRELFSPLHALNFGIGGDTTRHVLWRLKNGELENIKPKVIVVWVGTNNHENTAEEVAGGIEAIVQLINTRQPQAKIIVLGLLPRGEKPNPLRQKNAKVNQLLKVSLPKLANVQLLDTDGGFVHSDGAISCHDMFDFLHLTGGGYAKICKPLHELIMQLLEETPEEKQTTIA
Fam108B inh = blocks mouse Fam108B hydrolase in RBBP9 counter-screen; recombinant Fam108B, FP-Rh probe fluorescence polarization; inhibition, % at 9.51 µM; hit rate 0.33% among 300,000; AID 1947;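 active = inhibition above the screen mean inhibition plus 3 SD, computed separately per campaign, cut at about 18% in these data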;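 also: inhibitors lower polarization as less probe binds the enzyme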
PAFAH2 confirm = confirmation of human PAFAH2 inhibitors. shares compounds with PAFAH2 FP inh. AID 493030. recombinant PAFAH2, FP-rhodamine activity probe, fluorescence polarization. inhibition, % at 3.39 µM. hit rate 65% among 2,300;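 active = mean inhibition over three repeats above a set limit taken from the earlier primary screen, cut at about 30% in these data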;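 also: inhibitor blocks binding of rhodamine activity probe so polarization falls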
Each line names hits and unclear results; the compound was inactive in the other large screens (follow-up assays come after a bar, where shown); ! = a repeat was not active.

CC(=O)Nc1ccc(NC(=O)C(C)O/N=C/c2cccc([N+](=O)[O-])c2)cc1 (configuration not stated)	PAFAH2 FP inh 30 | PAFAH2 confirm inactive
COc1ccc(C(=O)OCC2CC(c3ccccc3)N(C)O2)cc1 (configuration not stated)	PAFAH2 FP inh 56 | PAFAH2 confirm 45
COc1ccc(C(=O)Nc2nc(-c3cccs3)cs2)cc1	none
CC(=O)Nc1ccc(C(F)(F)F)cc1Cl	none
Nc1ccc(C(=O)OCc2nc3ccccc3[nH]2)cc1	PAFAH2 FP inh 88 | PAFAH2 confirm 79
CC(C)=CC(=O)OCC(=O)Nc1cccc([N+](=O)[O-])c1	PAFAH2 FP inh 76 | PAFAH2 confirm 75
COc1ccc(NC(=O)/C(Cl)=C(/Cl)S(=O)(=O)Cc2ccccc2)cn1	PAFAH2 FP inh 41 (no result: PME-1 primary, pPAFAH FP inh, Fam108B inh) | PAFAH2 confirm inactive
CCOc1ccccc1-c1nc(-c2cc3ccc(C)cc3[nH]c2=O)no1	PAFAH2 FP inh 52 | PAFAH2 confirm 32
COCCN(Cc1cn[nH]c1-c1ccc2cc(OC)ccc2c1)C(C)C	none (no result: PME-1 primary, pPAFAH FP inh, Fam108B inh)
O=C(c1cc(-c2ccccc2Cl)on1)N1CCN(C(=O)c2ccco2)CC1	PAFAH2 FP inh 43 | PAFAH2 confirm 35
Cn1ccc(C(=O)OCC(=O)Nc2ccccc2)n1	PAFAH2 FP inh 73 (no result: PME-1 primary, pPAFAH FP inh, Fam108B inh) | PAFAH2 confirm 78
O=C(NNC(=O)c1cc(S(=O)(=O)N2CCOCC2)c(Cl)cc1Cl)c1ccccc1F	none (no result: PME-1 primary, Fam108B inh)
O=c1c2c3c(sc2nc2n1N=C(c1cccs1)CS2)CCCC3	none
CCOc1cc(/C=C/C(=O)O)ccc1OCCO	none
Cc1cccc(NC(=S)NC2CC3CCCC(C2)N3Cc2ccccc2)c1C (configuration not stated)	none
COc1ccccc1/C=C/C(=O)OCC(=O)N1c2ccccc2CC1C (configuration not stated)	PAFAH2 FP inh 34 (no result: Fam108B inh) | PAFAH2 confirm inactive
CCCCNC(=O)c1onc(CSc2cc(C)cc(C)c2)c1C(=O)O	PAFAH2 FP inh 38 | PAFAH2 confirm inactive
COc1ccc2oc(C(=O)OCC(=O)NC3CCCC3)c(C)c2c1	PAFAH2 FP inh 53 | PAFAH2 confirm 40
CC1CC1C(=O)OCC(=O)Nc1cccc([N+](=O)[O-])c1 (configuration not stated)	PAFAH2 FP inh 82 | PAFAH2 confirm 84
C/C(N)=C(/C#N)C(=O)CSc1nnc(Nc2c(C)cccc2C)s1	PAFAH2 FP inh 32! | PAFAH2 confirm inactive
O=c1oc(-c2ccc(Br)cc2)nc2ccccc12	PAFAH2 FP inh 76 | PAFAH2 confirm 70
O=c1oc(-c2ccccc2)nc2ccsc12	PAFAH2 FP inh 44 | PAFAH2 confirm 30
CCN(CC)CCOc1ccc(C=NNc2nc3c([nH]2)c(=O)n(C)c(=O)n3C)cc1	none (no result: PME-1 primary, pPAFAH FP inh, Fam108B inh)
O=c1[nH]c(Nc2ccccc2Cl)cc2ccccc12	none
O=C(Nn1cnnc1)c1cc(-c2ccccn2)nc2ccccc12	none
OCCN(CCO)Cc1csc2ccccc12	none
Cc1ccc(-n2nc3c(c2NC(=O)C2CC2)CS(=O)(=O)C3)cc1	none
O=C1c2ccccc2[C@@H]2C[C@@H](O)[C@H](Nc3ccccc3)CCN12	none (no result: PME-1 primary, Fam108B inh)
COc1ccc(C(=O)OCCOc2cccc(Cl)c2)cc1S(=O)(=O)N1CCOCC1	PAFAH2 FP inh 35 | PAFAH2 confirm inactive
O=c1oc(/C=C/c2ccco2)nc2sc3c(c12)CCC3	PAFAH2 FP inh 55 | PAFAH2 confirm inactive
O=S1(=O)CCS(=O)(=O)C1c1ccccc1	none
O=C(CNC(=O)C1CCCCC1)OCC(=O)c1ccc(Cl)s1	none
CSc1ccccc1NC(=O)c1ccccn1	none
NC(=O)Oc1cccc(OC(N)=O)c1	none
Cc1ccccc1NS(=O)(=O)c1cc(C(=O)NCCC2=CCCCC2)ccc1Cl	none
O=c1oc(-c2cccs2)nc2sc3c(c12)CCC3	PAFAH2 FP inh 56 | PAFAH2 confirm 48
O=C(OCc1nnc(-c2ccccc2Br)o1)c1ccco1	PAFAH2 FP inh 53 (no result: PME-1 primary, Fam108B inh) | PAFAH2 confirm 50
CCOC(=O)c1sc(=S)n(-c2ccc(OC)cc2)c1C	none (no result: PAFAH2 FP inh, PAFAH1B3 inh, PAFAH1B2 FP inh)
CC(=O)Oc1ccc2c(=O)oc(-c3ccccc3)nc2c1	PAFAH2 FP inh 41 | PAFAH2 confirm 40
O=C(COC(=O)c1ccc(CNS(=O)(=O)c2ccc(F)c(Cl)c2)cc1)NCC1CCCCC1	PAFAH2 FP inh 59 | PAFAH2 confirm 66
N#Cc1cccc(-c2cn(S(=O)(=O)c3ccc(Cl)cc3)nc2N)c1	none
COc1ccc(C(=O)NCCSc2ccc(C)cc2)cc1	none
O=C(COC(=O)C1C2CC3OC(=O)C1C3C2)Nc1ccccc1 (configuration not stated)	PAFAH2 FP inh 75 | PAFAH2 confirm 66
O=C(COC(=O)/C=C/c1ccco1)Nc1ccccc1	PAFAH2 FP inh 85 | PAFAH2 confirm 83
CNC(=O)c1c(C)nn(-c2ccc(F)c(Cl)c2)c1-c1cc(C)on1	none (no result: PAFAH2 FP inh, PAFAH1B3 inh, PAFAH1B2 FP inh)
Cc1cccc(C)c1NC1=C(Cl)C(=O)OC1OC(=O)c1ccccc1 (configuration not stated)	PAFAH2 FP inh 31 | PAFAH2 confirm inactive
CCOc1cccc(NC(=O)/C(C#N)=C\c2cn(CC(=O)O)c3ccccc23)c1	none
COc1ccc(/C=C/C(=O)OCC(=O)NCCCc2ccccc2)cc1OC	PAFAH2 FP inh 52 (no result: PME-1 primary, Fam108B inh) | PAFAH2 confirm 40
O=C(NCCN1CCOCC1)NC1(C(F)(F)F)Oc2ccc(Cl)cc2O1 (configuration not stated)	none
CC(=O)Nc1ccc(-c2nc3ccccc3c(=O)o2)cc1	none
Cc1ccc(C(=O)OCC(=O)NN2C(=O)NC3(CCC(C)CC3)C2=O)cc1 (configuration not stated)	PAFAH2 FP inh 74 | PAFAH2 confirm 54
O=C(O)c1cccc2c1-c1ccccc1/C2=N\Nc1ccccc1	none
O=C(Nc1ccc(Cl)c(S(=O)(=O)N2CCOCC2)c1)c1cccs1	none (no result: PME-1 primary, Fam108B inh)
CC(C)Cc1nnc(NC(=O)CCC(=O)N2CC(C)CC(C)C2)s1 (configuration not stated)	none
COc1cc([N+](=O)[O-])ccc1NC(=O)COC(=O)C=C(C)C	none
CN1CCCN(C(=O)CNC(=O)c2ccc(Cl)cc2Cl)CC1	none (no result: PME-1 primary, Fam108B inh)
CCCC(C)C(=O)OCC(=O)NCc1ccc(OC)c(OC)c1 (configuration not stated)	none
Cc1cscc1NC(=O)/C=C/C(=O)O	none (no result: PAFAH2 FP inh, PAFAH1B3 inh, PAFAH1B2 FP inh)
